# Rows were chosen to be rich in hits. Some 21% of all compounds tested hit in one or more screens of this group.
# Cycloheximide cs: Cycloheximide Counterscreen for Small Molecule Inhibitors of Shiga Toxin | 300,000 compounds, 12% hits | max response, % | cell reporter, cycloheximide protein synthesis inhibition counterscreen; in the data active = max response mostly above about 13%, no sharp cut-off; inactive = mostly below about 14%; also: read at 38.3 µM for the half of the compounds with a filed dose
# Pf growth 96h: Primary qHTS for delayed death inhibitors of the malarial parasite plastid, 96 hour incubation. P. falciparum luciferase reporter growth, 96 h. Potency, µM (titrated, usually from 28.7 µM), actives largely listed as inhibitors. 320,000 compounds, 6.9% hits; active = well fitted inhibition curve with a large enough effect; inconclusive = small, poorly fitted or top-dose-only effect, or another doubt; inactive = no such curve, though single readings can be large or run the other way
#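 Luminescence readout: decreased luciferase signal marks inhibited growth of reporter-expressing P. falciparum in infected red cells (2% hematocrit, 0.05% parasitemia final), exposed to compound two generations (96 h, 37 C, 5% CO2).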
# SARS PLP yeast: qHTS of Yeast-based Assay for SARS-CoV PLP. Potency, µM (doses to about 32.9 µM), actives largely listed as activators. S. cerevisiae expressing SARS-CoV PLpro, growth rescue. 330,000 compounds, 0.19% hits; also: nearly all actives have a fitted effect of over 55% in size
# Pf growth 48h: Primary qHTS for delayed death inhibitors of the malarial parasite plastid, 48 hour incubation. P. falciparum luciferase growth in erythrocytes, 48 h. Potency, µM (top dose mostly 28.7 µM), most hits filed as inhibitors. 310,000 compounds, 5.9% hits; active = well fitted inhibition curve with a large enough effect; inconclusive = small, poorly fitted or top-dose-only effect, or another doubt; inactive = no such curve, though single readings can be large or run the other way
#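 Luciferase-expressing P. falciparum in infected erythrocytes (2% hematocrit, 0.1% parasitemia final) in RPMI 1640/0.5% Albumax were exposed to compound for 48 hours at 37 C, 5% CO2; growth read as luminescence.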
# NS1 function inh: qHTS Assay for Inhibitors of Influenza NS1 Protein Function; AID 2326, 2010; Potency, µM (doses to about 46.1 µM); 270,000 compounds, 0.4% hits; also: actives are rising curves; nearly all actives have a fitted effect of over 50% in size
#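 Growth recovery, yeast-based: influenza A NS1 expressed in S. cerevisiae causes slow growth, and suppressors are detected by OD600. The parent strain without NS1 is used as positive control.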
# Shiga inhibitor: A qHTS for Small Molecule Inhibitors of Shiga Toxin. Vero cells, Shiga toxin protein synthesis inhibition reporter. inhibition, % at 38.7 µM. 290,000 compounds, 9.2% hits. AID 2315, 2010; in the data active = inhibition mostly above about 28%, no sharp cut-off; inactive = mostly below about 43%
# Hits are given with their value; 0 = inactive; ? = inconclusive; - = no result shown; + = active, no number; [ ] = another dose, or the depositor's remark. Unless noted, calls follow the shape of the full dose curve.
SMILES,Cycloheximide cs,Pf growth 96h,SARS PLP yeast,Pf growth 48h,NS1 function inh,Shiga inhibitor
Cc1[nH]c2ccccc2c1C(=O)C(=O)Nc1ccc2c(c1)OCO2,28.5,?,0,0,0,47.5
Cc1cccc(-c2noc(-c3cc4ccccc4oc3=O)n2)c1,29,0,0,0,0,85
Nc1c(Cl)ncnc1N/N=C/c1ccccn1,25,2.9µM,-,2.1µM,0,+
COc1ccc(C2=NOC3(CC(=O)N(c4ccc(F)cc4)C3=O)C2)cc1 (configuration not stated),0,?,0,?,0,0
C/C(=N\NC(=O)c1nnn(-c2nonc2N)c1C(C)C)c1ccc2ccccc2c1,0,0,0,0,0,0
S=C(NCCc1cccc(Cl)c1)NCc1ccccc1,25,?,0,0,0,0
CCC[N+](CC#CCO)(CC#Cc1ccccc1)CCC,0,?,0,?,0,0
Cc1ccc(S(=O)(=O)NCCC(=O)N2CCCCCCC2)cc1C,-,?,0,0,-,-
CC(=O)C12CCCCC1CC1[C@@H]3CC(C)C4=CC(=O)CC[C@]4(C)C3CC[C@@]12C (some centres not stated),0,?,0,?,0,0
COc1ccc(N2C(N)=NC(N)=NC23CCCC3)cc1,0,0,0,0.928µM,0,0
CNc1nc2c(-c3ccc(Cl)cc3)nnn2c2ccccc12,0,0,0,0,0,0
CN(Cc1ccc(F)cc1)C(=O)C(Cc1ccccc1)NC(=O)c1ccccc1 (configuration not stated),-,0,-,?,-,-
Cc1sc2nc(CSc3ccc([N+](=O)[O-])c(C(F)(F)F)c3)[nH]c(=O)c2c1C,0,0,0,0,0,0
Cc1cnc(C(=O)OC(C)C(=O)NC2CCCc3ccccc32)cn1 (configuration not stated),-,0,0,0,-,-
CN1CCCN(C(=O)c2ccc(Br)s2)CC1,0,0,0,0,0,0
Cc1ccc(Nc2nc(CSc3n[nH]c(N)n3)cs2)cc1,31,0,0,0,0,66
CC(=O)c1ccc(Nc2ncnc3c2oc2ccccc23)cc1,57.2,0,0,0,?,65.8
Cc1ccc(S(=O)(=O)N2CCCCC2)cc1NS(=O)(=O)c1ccc(Cl)c(C(=O)O)c1,-,0,0,0,-,-
CC(Cc1ccccc1Sc1ccccc1O)N(C)C (configuration not stated),0,3.7µM,0,-,0,0
O=C(N/N=C/c1ccccn1)c1ccccc1,48,0,0,?,0,71
CSc1ccccc1NC(=O)CN(C)CC(=O)Nc1ccccc1C(F)(F)F,0,0,0,0,-,0
Cc1onc(-c2c(Cl)cccc2Cl)c1/C(N)=N/OC(=O)N(C)C,0,?,0,?,0,0
O=C(Nc1ccccc1)C1=C[C@H](c2ccccc2)C[C@H](OCc2ccc(CO)cc2)O1,31.6,?,0,?,0,52.6
CC(C(=O)N1CCOCC1)n1cc([N+](=O)[O-])cn1 (configuration not stated),0,0,0,0,-,0
COc1ccc(Cl)cc1N(CC(=O)NCC(C)C)S(=O)(=O)c1ccc(C)c([N+](=O)[O-])c1,0,9.28µM,0,0,0,0
SMILES,Cycloheximide cs,Pf growth 96h,SARS PLP yeast,Pf growth 48h,NS1 function inh,Shiga inhibitor
CCOC(=O)c1sc(NC(=S)NC(=O)c2ccco2)nc1C,42,?,0,0,0,0
COc1ccc(-c2nc3ccccc3c(=O)n2-c2c(C)n(C)n(-c3ccccc3)c2=O)cc1,0,0,0,0,0,0
O=c1c2ccccc2oc2ccc(Oc3ccccc3)cc12,41,0,0,0,0,42
COCCn1c(C)cc(C(=O)COc2ccc(N(C)S(=O)(=O)c3ccc(C)cc3)cc2)c1C,-,?,0,9.28µM,-,-
CC(NCC(=O)Nc1ccccc1C(=O)NC1CC1)c1ccco1 (configuration not stated),-,0,0,1.7µM,-,-
O=C(CSc1ncnc2c1oc1ccccc12)NCC1CCCO1 (configuration not stated),-,-,-,-,0,-
COc1ccc(CCN2C(=O)CS/C2=N\NC(=O)c2cccs2)cc1OC,0,0,0,0,0,0
CCOC(=O)CCCCCC(=O)Nc1ccc2c(c1)CC(=O)N([C@@H](C)CO)C[C@H](C)[C@@H](CN(C)C(=O)Nc1ccc3c(c1)OCO3)O2,-,-,0,-,-,-
CC(C)C1Oc2ccccc2C(=O)N(CC(=O)c2ccc3c(c2)OCCO3)C1=O (configuration not stated),47,0,0,0,0,92
COc1ccc(C)cc1NC(=O)CN(c1ccccc1)S(C)(=O)=O,0,?,0,0,0,0
COc1cc(/C=N/NC(=S)NCCN2CCOCC2)cc(OC)c1O,19,0,0,0,0,77
COc1ccc2nc(NC(=O)CSc3nnc(C)n3N)sc2c1,35,0,0,0,0,51
CCNC(=S)NNC(=O)c1cc(-c2cccnc2)nc2ccccc12,0,0,0,0,-,0
O=C(NCCCCNC(=O)C(F)(F)F)C(F)(F)F,0,?,0,0,-,0
CSc1ccc(CN(C)C(=O)C(c2ccccc2)c2ccccc2)cc1,0,?,0,8.28µM,0,0
O=C1CN=C(Nc2ccccc2Cl)N1Cc1ccc2c(c1)OCO2,0,0,0,0,0,0
NS(=O)(=O)c1ccc(CCNC(=O)c2cccc(S(=O)(=O)N3CCCC3)c2)cc1,-,?,0,0,-,-
CC(C)=C[C@H]1[C@@H](C(=O)Oc2ccccc2C(C)C)C1(C)C,-,-,-,-,0,-
COc1ccc(-c2noc(COc3ccc4c(c3)OCO4)n2)cc1,0,0,0,0,0,0
COc1ccc(OS(=O)(=O)Cc2ccccc2)cc1,20,0,0,0,0,41
O=c1cc(CO)oc(C(Nc2ccccn2)c2ccc(F)cc2)c1O (configuration not stated),0,0,0,0,0,0
O=C(N/N=C/c1ccccn1)c1ccco1,47,0,0,0,0,71
O=C(Nc1nc2ccccc2n1CCN1CCOCC1)c1ccc(COc2ccccc2Br)o1,0,0[5.75 µM],0,?,-,0
O=C(Nc1cc([N+](=O)[O-])ccc1F)c1ccc2c(c1)OCCO2,27.7,?,0,0,-,56.3
Cc1ccc(NC(=O)c2ccc3c(c2)OCCO3)nc1,-,0,-,0,-,-
Cc1cccc(/C=N/NC(=O)c2ccc(NC(=O)c3ccc(Cl)cc3)cc2)n1,11,0,0,0,0,0
CCC(C)NC(=O)c1c(N)n(CCCOC)c2nc3ccccc3nc12 (configuration not stated),0,2.3µM,0,?,0,0
Cc1ccc2c(c1)[nH]c1c(=O)n(Cc3ccco3)cnc12,21,0,0,0,0,0

# Compound activity as filed in PubChem BioAssay.
